In PubChem BioAssay (Tox21):
Values joined by “and” are separate entries in the source; they are usually repeats but may differ in a detail not shown here. Equal entries are not always repeated. Records with an inconclusive call do not appear. Some structures have more than one record in an assay (separate samples or runs), and their calls can disagree. Active and inactive are the calls of the source. Unless noted, the call rests on the fitted dose curve; in most records, active means well fitted curve in the direction sought with a large enough effect in the repeat runs; inconclusive means weak or mixed curves; inactive means no such curve, though single readings can be large; an effect the other way counts as inactive or inconclusive.

Assays:
[1] = molecular target: Thyrotropin receptor (Homo sapiens) (UniProt P16473); test: qHTS assay to identify small molecule antagonists of the thyroid stimulating hormone receptor (TSHR) signaling pathway (AID 1259385; calls by dose curve; further: nearly all actives have a fitted effect of over 20% in size)
Outline: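 TSHR-HEK293 cells (800/well) plated 18 h, then compounds with Ro20-1724 and TSH at 1.5 ng/mL final, 30 min at room temperature. cAMP quantified by HTRF (cAMP-d2/anti-cAMP-cryptate, 1 h); 15 concentrations in triplicate.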

[2] = qHTS assay to identify small molecule agonists of the estrogen receptor alpha (ER-alpha) signaling pathway in the presence of an antagonist - cell viability counter screen (AID 1259386);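 further: series mostly up to about 92 µM; cells exposed to compounds for 22 h at 37 °C before the viability read; nearly all actives have a fitted effect of over 30% in size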
Outline: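 Using estrogen-depleted VM7Luc4E2 cells, the 15-concentration compound series was applied together with 10.0nM ICI-182,780 and incubated 22hr at 37C/5% CO2. Cell viability was then scored by CellTiter-Fluor.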

[3] = molecular target: Progesterone receptor (Homo sapiens) (UniProt P06401); test: qHTS assay to identify small molecule agonists of the progesterone receptor (PR) signaling pathway (AID 1346784; calls by dose curve; further: nearly all actives have a fitted effect of over 30% in size)
Outline: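 Using charcoal-stripped serum (2%) to limit endogenous steroids, PR-UAS-bla HEK 293T cells received compounds for 16 hr at 37C after 6 hr plating; beta-lactamase FRET fluorescence was recorded following 2 hr substrate loading at room temperature.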

[4] = molecular target: Progesterone receptor (Homo sapiens) (UniProt P06401); test: qHTS assay to identify small molecule antagonists of the progesterone receptor (PR) signaling pathway (AID 1346795; active means well fitted inhibition curve with a large enough effect in the signal ratio in the repeat runs, not every such curve was filed as active; the % refers to the signal ratio)
Outline: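 Inhibition of R5020-induced (1 nM final) beta-lactamase reporter signal in PR-UAS-bla HEK293T cells was scored by FRET fluorescence after overnight (16 hr) compound treatment.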

[5] = qHTS assay to identify small molecule antagonists of the progesterone receptor (PR) signaling pathway - cell viability counter screen (AID 1346798); further: series mostly up to about 92 µM; nearly all actives have a fitted effect of over 50% in size
Outline: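 ATP content as viability readout: CellTiter-Glo luminescence, 30 min room temperature, in PR-UAS-bla HEK293T cells after 16 hr compound/R5020 treatment at 37C and 5% CO2.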

[6] = qHTS assay to identify small molecule agonists of the progesterone receptor (PR) signaling pathway - cell viability counter screen (AID 1346799; calls by dose curve; further: nearly all actives have a fitted effect of over 45% in size)
Outline: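 Cytotoxicity in PR-bla HEK293T cells: 16 h compound, 37C; CellTiter-Glo added post-FRET read; luminescence after 30 min RT.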

[7] = qHTS assay to identify small molecule antagonists of the TGF-beta/Smad signaling pathway - cell viability counter screen (AID 1346824); further: nearly all actives have a fitted effect of over 50% in size
Outline: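 SBE-bla HEK 293T cells, incubated overnight, then compound plus 0.25 ng/mL TGF-beta1 (stock added) for 5 hr at 37 C. Viability was read in the same wells by CellTiter-Glo luminescence after 30 min at room temperature.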

[8] = qHTS assay to identify small molecule agonists of the TGF-beta/Smad signaling pathway - cell viability counter screen (AID 1346829); further: top concentration of the series differs between compounds; nearly all actives have a fitted effect of over 45% in size
Outline: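 After overnight seating at 37 C and 5% CO2, reporter cells got compounds for 5 hr and FRET substrate for 2 hr; cell viability then came from CellTiter-Glo luminescence.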

[9] = qHTS assay to identify small molecule agonists of the TGF-beta/Smad signaling pathway (AID 1346859; active means well fitted activation curve with a large enough effect in the signal ratio in the repeat runs, not every such curve was filed as active; the % refers to the signal ratio; further: series mostly up to about 77 µM)
Outline: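 Stable Smad binding element-beta-lactamase HEK 293T cells; 5 hr compound exposure at 37 C under 5% CO2; 2 hr room-temperature substrate step; fluorescence excited at 405 nm, collected at 460 nm and 530 nm.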

[10] = molecular target: Thyrotropin-releasing hormone receptor (Homo sapiens) (UniProt P34981); test: qHTS assay to identify small molecule antagonists of the thyrotropin-releasing hormone receptor (TRHR) signaling pathway (AID 1346877; active means well fitted inhibition curve with a large enough effect in the repeat runs, not every such curve was filed as active; further: series mostly up to about 51 µM)
Outline: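 Calcium signal in dye-loaded TRHR/HEK293 cells; compounds added 5 min before TRH (1 nM final); fluorescence monitored 3 min at 1 s steps.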

[11] = molecular target: Thyrotropin-releasing hormone receptor (Homo sapiens) (UniProt P34981); test: qHTS assay to identify small molecule agonists of the thyrotropin-releasing hormone receptor (TRHR) signaling pathway (AID 1346891; calls by dose curve;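 further: HEK293 cells expressing TRHR with calcium dye readout; series mostly up to about 58 µM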)
Outline: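 In 1536-format, 1500 TRHR-Hek293 cells per well grew 18 h, took up calcium dye for 2 h at 37 °C, received compound, and were read kinetically; 15-point titrations, triplicates.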

[12] = Human pregnane X receptor (PXR) small molecule agonists, qHTS cell viability counter screen (AID 1346977); further: nearly all actives have a fitted effect of over 50% in size
Outline: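 Readout is CellTiter-Fluor fluorescence from PXR-Luc HepG2 cells. Plated cells rested 5hr, then were treated with compounds for 24hr at 37C and 5% CO2, with reagent present during the last hour.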

[13] = Caspase-3/7 induction in HepG2 cells by small molecules, qHTS assay (AID 1346978); further: nearly all actives have a fitted effect of over 15% in size
Outline: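 Wild-type HepG2 cells, 2,000/well, settled 5 hr at 37 C and 5% CO2, then compound-treated for 17 hr; caspase-3/7 activity read by luminescent Caspase-Glo 3/7 after 30 min at room temperature.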

[14] = Caspase-3/7 induction in CHO-K1 cells by small molecules, qHTS cell viability counter screen (AID 1346979); further: nearly all actives have a fitted effect of over 35% in size
Outline: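 To flag cytotoxic compounds, treated CHO-K1 wild-type cells were given CellTiter-Fluor at 16hr and read fluorescently after 1hr at 37C; the caspase-3/7 luminescence was measured in these same wells.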

[15] = Caspase-3/7 induction in CHO-K1 cells by small molecules, qHTS assay (AID 1346980); further: nearly all actives have a fitted effect of over 15% in size
Outline: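 Wild-type CHO-K1 cells exposed to compounds for 17hr at 37 C, 5% CO2. Caspase-3/7 activity then measured by Caspase-Glo 3/7 luminescence after 30min at room temperature.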

[16] = molecular target: Nuclear receptor subfamily 1 group I member 2 (Homo sapiens) (UniProt O75469); test: Human pregnane X receptor (PXR) small molecule agonists, qHTS assay (AID 1346982); further: nearly all actives have a fitted effect of over 35% in size; further: potency means the concentration at half of the fitted maximal effect
Outline: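 Tox21 qHTS; PXR-Luc HepG2; compounds pinned from DMSO; 24 hr, 37 C; ONE-Glo luciferase detection, 30 min room temperature.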

[17] = Caspase-3/7 induction in HepG2 cells by small molecules, qHTS cell viability counter screen (AID 1346981); further: series mostly up to about 92 µM; nearly all actives have a fitted effect of over 30% in size
Outline: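 After a 5-hr attachment period at 37 C and 5% CO2, wild-type HepG2 cells received compounds in DMSO. Sixteen hours later CellTiter-Fluor was dispensed and the fluorescent signal quantified after a further hour.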

[18] = molecular target: Nuclear receptor subfamily 1 group I member 2 (Rattus norvegicus) (UniProt Q9R1A7); test: Rat pregnane X receptor (rPXR) activation by small molecules, qHTS assay (AID 1346983); conditions: rPXR luciferase reporter cells, One-Glo luminescence, 24 h; max activation: stronger effect = higher value; further: nearly all actives have a fitted effect of over 20% in size
Outline: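 Cell-based rPXR activation assay: rPXR cells, 2,000 per well, rested 5hr at 37 C, then exposed to compounds in DMSO for 24 hr at 37 C. Luciferase activity read by One-Glo luminescence after 30 min at room temperature.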

[19] = molecular target: Nuclear receptor subfamily 1 group I member 2 (Homo sapiens) (UniProt O75469); test: CYP3A4 induction through human pregnane X receptor (PXR) by small molecules, qHTS assay (AID 1346984); further: nearly all actives have a fitted effect of over 40% in size
Outline: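 Cells (DPX-2; HepG2 with PXR element plus CYP3A4-promoter luciferase) settled 5hr, then were treated 24hr at 37C. A 3hr, 3uM-final Luciferin-IPA step preceded luminescence measurement with One-Glo.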

[20] = molecular target: Nuclear receptor subfamily 1 group I member 2 (Homo sapiens) (UniProt O75469); test: Human pregnane X receptor (PXR) activation by small molecules, qHTS assay (AID 1346985); further: nearly all actives have a fitted effect of over 40% in size
Outline: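 DPX-2 cells (HepG2 co-transfected with a PXR response element and a CYP3A4-promoter luciferase construct) were seeded at 2,000 per well, rested 5 hr at 37C, then exposed to DMSO-dissolved compounds for 24 hr. Activation was read as luciferase luminescence.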
On the % scale 0 is the no-effect control and ±100 the full control effect.

Chain of Thyrotropin receptor (Homo sapiens) (P16473 whole entry, looked up): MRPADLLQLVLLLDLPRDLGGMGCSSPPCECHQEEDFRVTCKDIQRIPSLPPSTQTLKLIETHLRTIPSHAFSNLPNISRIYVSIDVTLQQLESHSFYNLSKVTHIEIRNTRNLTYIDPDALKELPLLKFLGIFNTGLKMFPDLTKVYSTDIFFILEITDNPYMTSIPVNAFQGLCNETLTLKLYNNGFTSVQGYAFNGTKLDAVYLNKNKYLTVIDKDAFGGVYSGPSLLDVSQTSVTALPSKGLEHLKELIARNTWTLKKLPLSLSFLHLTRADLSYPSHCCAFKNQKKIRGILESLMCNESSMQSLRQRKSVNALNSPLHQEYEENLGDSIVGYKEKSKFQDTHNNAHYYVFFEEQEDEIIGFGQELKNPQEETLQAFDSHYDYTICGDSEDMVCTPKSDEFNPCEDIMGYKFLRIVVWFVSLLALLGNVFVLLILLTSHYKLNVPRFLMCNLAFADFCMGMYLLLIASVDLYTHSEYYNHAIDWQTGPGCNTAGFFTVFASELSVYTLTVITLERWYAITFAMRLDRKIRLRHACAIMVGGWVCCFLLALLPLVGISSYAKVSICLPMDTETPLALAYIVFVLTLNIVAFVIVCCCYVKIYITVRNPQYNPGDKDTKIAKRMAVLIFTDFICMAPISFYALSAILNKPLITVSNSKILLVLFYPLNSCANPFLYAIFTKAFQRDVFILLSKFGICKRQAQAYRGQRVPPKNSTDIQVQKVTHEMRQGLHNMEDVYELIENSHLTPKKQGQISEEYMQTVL
Chain of Thyrotropin-releasing hormone receptor (Homo sapiens) (P34981 whole entry, looked up): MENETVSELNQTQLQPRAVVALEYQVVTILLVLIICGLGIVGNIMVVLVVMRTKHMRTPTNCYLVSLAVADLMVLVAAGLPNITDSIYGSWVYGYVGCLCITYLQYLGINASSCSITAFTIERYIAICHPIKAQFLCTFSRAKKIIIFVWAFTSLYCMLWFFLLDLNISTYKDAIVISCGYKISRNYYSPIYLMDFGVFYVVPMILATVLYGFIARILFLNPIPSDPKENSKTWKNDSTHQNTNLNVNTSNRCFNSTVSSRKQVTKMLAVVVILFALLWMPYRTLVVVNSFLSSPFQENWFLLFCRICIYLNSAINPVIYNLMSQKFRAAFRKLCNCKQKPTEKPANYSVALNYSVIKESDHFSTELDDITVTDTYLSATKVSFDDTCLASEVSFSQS
Chain of Progesterone receptor (Homo sapiens) (P06401 whole entry, looked up): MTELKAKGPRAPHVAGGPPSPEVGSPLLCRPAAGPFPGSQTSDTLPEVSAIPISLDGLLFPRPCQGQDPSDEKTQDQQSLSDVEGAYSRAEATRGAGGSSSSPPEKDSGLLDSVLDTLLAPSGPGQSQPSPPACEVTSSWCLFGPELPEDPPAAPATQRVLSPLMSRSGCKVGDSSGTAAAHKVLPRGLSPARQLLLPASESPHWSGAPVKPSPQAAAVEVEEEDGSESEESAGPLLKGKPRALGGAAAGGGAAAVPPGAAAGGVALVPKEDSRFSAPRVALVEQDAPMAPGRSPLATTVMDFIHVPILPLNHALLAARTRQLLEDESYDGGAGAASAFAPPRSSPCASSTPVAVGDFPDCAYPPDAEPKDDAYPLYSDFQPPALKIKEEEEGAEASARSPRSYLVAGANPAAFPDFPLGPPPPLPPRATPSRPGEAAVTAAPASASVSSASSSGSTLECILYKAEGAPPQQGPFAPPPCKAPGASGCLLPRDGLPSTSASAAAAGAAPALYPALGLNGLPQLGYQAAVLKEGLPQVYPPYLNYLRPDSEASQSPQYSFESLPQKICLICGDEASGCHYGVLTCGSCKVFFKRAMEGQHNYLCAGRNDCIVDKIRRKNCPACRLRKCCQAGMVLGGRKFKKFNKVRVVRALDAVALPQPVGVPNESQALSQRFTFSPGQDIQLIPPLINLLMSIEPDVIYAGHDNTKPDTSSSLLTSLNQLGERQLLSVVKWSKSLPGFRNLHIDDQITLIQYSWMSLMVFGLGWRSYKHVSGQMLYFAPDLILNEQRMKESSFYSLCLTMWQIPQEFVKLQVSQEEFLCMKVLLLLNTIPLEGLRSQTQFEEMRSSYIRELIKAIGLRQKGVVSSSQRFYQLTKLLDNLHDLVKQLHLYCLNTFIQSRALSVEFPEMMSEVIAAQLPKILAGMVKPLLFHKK
Chain of Nuclear receptor subfamily 1 group I member 2 (Homo sapiens) (O75469 whole entry, looked up): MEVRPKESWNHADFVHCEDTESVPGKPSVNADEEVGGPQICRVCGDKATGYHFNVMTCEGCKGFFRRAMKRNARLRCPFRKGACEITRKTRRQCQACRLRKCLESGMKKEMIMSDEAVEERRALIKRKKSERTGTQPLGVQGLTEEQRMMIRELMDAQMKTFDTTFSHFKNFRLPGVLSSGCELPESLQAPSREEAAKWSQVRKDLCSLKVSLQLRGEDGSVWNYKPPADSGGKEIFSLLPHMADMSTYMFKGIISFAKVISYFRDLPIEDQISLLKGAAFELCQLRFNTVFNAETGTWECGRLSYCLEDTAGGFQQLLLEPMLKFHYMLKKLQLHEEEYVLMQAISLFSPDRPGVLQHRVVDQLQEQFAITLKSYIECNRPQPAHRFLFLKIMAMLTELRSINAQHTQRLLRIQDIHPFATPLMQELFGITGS
Chain of Nuclear receptor subfamily 1 group I member 2 (Rattus norvegicus) (Q9R1A7 whole entry, looked up): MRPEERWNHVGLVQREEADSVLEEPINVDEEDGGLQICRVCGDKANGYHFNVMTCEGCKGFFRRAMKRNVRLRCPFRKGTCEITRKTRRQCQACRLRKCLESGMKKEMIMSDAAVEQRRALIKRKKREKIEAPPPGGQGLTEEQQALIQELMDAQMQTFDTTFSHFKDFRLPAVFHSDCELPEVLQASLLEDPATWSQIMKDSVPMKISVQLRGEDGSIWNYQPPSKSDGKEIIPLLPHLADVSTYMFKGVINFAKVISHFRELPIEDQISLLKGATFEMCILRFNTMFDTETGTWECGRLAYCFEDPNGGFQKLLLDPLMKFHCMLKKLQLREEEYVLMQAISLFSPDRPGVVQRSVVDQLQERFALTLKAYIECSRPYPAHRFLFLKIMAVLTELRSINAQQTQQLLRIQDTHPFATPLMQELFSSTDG

CCC(C)c1ccccc1O (stereo not given)
inactive: Potency [1] | Potency [2] | Potency [3] | Potency [4] | Potency [5] | Potency [6] | Potency [7] | Potency [8] | outcome [9] | Potency [10] | Potency [11] | Potency [12] | Potency [13] | Potency [14] | Potency [15] | Potency [16]

c1ccc2c(c1)Oc1ccccc1S2
inactive: Potency [1] | Potency [2] | Potency [3] | Potency [4] | Potency [5] | Potency [6] | Potency [7] | Potency [8] | outcome [9] | Potency [10] | Potency [11] | Potency [12] | Potency [13] | Potency [14] | Potency [15] | Potency [17] | Potency [16]

CCCCC(CC)COC(=O)c1ccc(N(C)C)cc1 (stereo not given)
inactive and 54.5 µM (active): Potency [16]
inactive: Potency [1] | Potency [2] | Potency [3] | Potency [4] | Potency [5] | Potency [6] | Potency [7] | Potency [8] | outcome [9] | Potency [13] | Potency [14] | Potency [15] | Potency [17] | max activation [18] -1.01% | Potency [19] | Potency [20]

COc1ccccc1/C=C/C=O
inactive: Potency [1] | Potency [2] | Potency [3] | Potency [4] | Potency [5] | Potency [6] | Potency [7] | Potency [8] | outcome [9] | Potency [13] | Potency [15]

CCCCNS(=O)(=O)c1ccccc1
inactive: Potency [1] | Potency [2] | Potency [3] | Potency [4] | Potency [5] | Potency [6] | Potency [8] | outcome [9] | Potency [10] | Potency [11] | Potency [13] | Potency [14] | Potency [15]

c1cc(-c2ccncc2)ccn1
inactive: Potency [1] | Potency [2] | Potency [3] | Potency [4] | Potency [5] | Potency [6] | Potency [8] | outcome [9] | Potency [10] | Potency [11] | Potency [13] | Potency [14] | Potency [15] | Potency [17] | Potency [16]

C[Si](C)(C)O[Si](C)(C)C
68.2 µM (active) and inactive: Potency [16]
inactive: Potency [1] | Potency [2] | Potency [3] | Potency [4] | Potency [5] | Potency [6] | Potency [7] | Potency [8] | outcome [9] | Potency [10] | Potency [11] | Potency [12] | Potency [13] | Potency [14] | Potency [15] | Potency [17] | max activation [18] -1.76% | Potency [19] | Potency [20]

O=Cc1ccccc1O
inactive: Potency [1] | Potency [2] | Potency [3] | Potency [4] | Potency [5] | Potency [6] | Potency [7] | Potency [8] | outcome [9] | Potency [10] | Potency [11] | Potency [12] | Potency [13] | Potency [14] | Potency [15] | Potency [16]
